Assay results taken from PubChem BioAssay AID1566 (Sanford-Burnham Center for Chemical Genomics, 2009).
Among all 290,000 compounds or so, about 1,800 (0.62%) were called active. The sample holds actives, similar compounds and a random draw of the others, so the mix is not that of the screen. Values without a mark were called inactive. Rule as the data show it: active = inhibition above about 50%; inactive = the rest.

Test: inhibition of NOD2-driven NF-kB reporter – cell-based, luminescence, uHTS, HEK293 (AID 1566)
Conditions: HEK293 NOD2/NF-kB luciferase reporter, at 4 µM, active compounds read high

Row | SMILES | inhibition
1 | CC1(C)Cc2c(sc(NC(=O)c3ccccc3)c2C(=O)O)CO1 | -27.1%
2 | O=C(CCNC(=O)c1ccco1)Nc1ccccc1N1CCOCC1 | -4.7%
3 | CCOC(=O)CSc1nc(Nc2ccc3c(c2)OCO3)c2ccccc2n1 | 85.7% (active)
4 | Nc1nc(N2CCCCC2)nc2ccccc12 | -20.9%
5 | O=C(COc1ccccc1)NN1C(=O)CSC1=S | 3.5%
6 | C=CCn1c(-c2cccn(Cc3ccccc3)c2=O)n[nH]c1=S | 15.3%
7 | Nc1cc(=O)[nH]c(SCc2ccccc2Cl)n1 | 23.4%
8 | CCOc1ccccc1C(=O)NC(C(=O)NCc1ccccc1OC)C(C)C (configuration not stated) | 2.5%
9 | CC(=O)Nc1cc2c(=O)n(Cc3ccccc3)c(C)nc2cc1N1CCOCC1 | 9.5%
10 | O=C(O)c1cc(-c2ccc(N3CCOCC3)cc2)nn1-c1ccccc1Cl | 3.2%
11 | OCCN(CCO)CC(O)COc1ccc(C23CC4CC(CC(C4)C2)C3)cc1 (configuration not stated) | 51.5% (active)
12 | CN(Cc1ccccc1)C(=O)[C@H]1CCC(=O)N1Cc1ccco1 | -2.2%
13 | Cc1oc(-c2ccc(Cl)cc2)nc1CS(=O)CC(=O)NCCCN1CCOCC1 (configuration not stated) | 16.6%
14 | O=c1cc(CSc2nnc(COc3ccc(Cl)cc3)o2)c2ccccc2[nH]1 | 17.3%
15 | COCCn1c(C)cc(C2=NNC(=NC3CC3)SC2)c1C | 94% (active)
16 | COc1cccc(OCCn2c(C)c(/C=N/n3cnnc3)c3ccccc32)c1 | 10.9%
17 | CCOC(=O)c1cccc(NC(=O)c2cc3ccccc3o2)c1 | -97.4%
18 | CCOCC(=O)Nc1cccc(Br)c1 | -5.5%
19 | O=C(Cc1ccccc1)NNC(=O)C1CC=CCC1 (configuration not stated) | 5.2%
20 | CCn1c(=O)n(CC)c2cc(S(=O)(=O)N3CCCCC3)c(C)cc21 | -12.1%
21 | O=C(Nc1ccc2ccccc2n1)Nc1ccccc1F | -1.1%

Row | SMILES | inhibition
22 | COc1ccc(C(=O)Nc2sc3c(c2C(=O)O)CC(C)(C)OC3)cc1 | 8.8%
23 | CC(=O)Nc1cccc(S(=O)(=O)N2CCCCCC2)c1 | 2.3%
24 | O=C(CN(CC1CCCO1)C(=O)CCC(=O)Nc1ccccn1)NCC1CCCO1 (configuration not stated) | 4.7%
25 | CC1(C)Cc2c(c(-c3ccco3)nc3sc4c(NCCO)ncnc4c23)CO1 | 16.6%
26 | COc1ccc(CCN=C(N)Nc2nc(C)cc(C)n2)cc1 | 8.4%
27 | CNc1nc2cc([N+](=O)[O-])c([N+](=O)[O-])cc2nc1NC | 18.9%
28 | CSc1ccccc1-c1nnc(-c2ccc(Cl)c(Cl)c2)o1 | -48.1%
29 | COc1ccc(-n2c(-c3ccc(C)cc3)n[nH]c2=S)cc1 | -6.4%
30 | Cc1c(C#N)sc2nc(-c3ccccc3)nc(N3CCCC3)c12 | -1.5%
31 | CCC(C)(C)NC(=O)C1CC(=O)N(CCc2ccc(F)cc2)C1 (configuration not stated) | 12.1%
32 | CCOC(=O)CC1C(=O)NCCN1c1nc2c(C)cccn2c(=O)c1/C=C1\SC(=S)N(CC(C)C)C1=O (configuration not stated) | 51.8% (active)
33 | Cc1oc2ccc(OCc3cccc(Cl)c3)cc2c1C(=O)O | 9.4%
34 | O=C(c1ccccc1)c1cc([N+](=O)[O-])ccc1N1CCOCC1 | 5.9%
35 | Cc1cccc(NS(=O)(=O)c2ccc(C(=O)NCCCN3CCOCC3)cc2)c1C | 14.9%
36 | N[C@@H](CO)c1nnc([C@H](CC(=O)O)NC(=O)C2CCNCC2)o1 | -3.6%
37 | Clc1ccc2c(NCc3ccco3)ncnc2c1 | 18.8%
38 | COc1ccc(NC(=O)N2CCCC(c3nc(-c4ccc(C(C)C)cc4)no3)C2)cc1 (configuration not stated) | 42.1%
39 | O=[N+]([O-])c1ccc(Sc2cccc[n+]2[O-])c2nonc12 | 93% (active)
40 | CC1Cc2ccccc2N1S(=O)(=O)c1cccc(C(=O)OCC(=O)NC2CCS(=O)(=O)C2)c1 (configuration not stated) | -8.8%
41 | COC(=O)C1=C(C(=O)OC)[C@@H]2N(C)c3ccc(OC)cc3[C@@]23C[C@@H](C(=O)OC)N(C(=O)C2CCC2)C3=N1 | -5.5%
42 | Cc1cc(C2=NNC(=NCCc3ccccc3)SC2)c(C)n1CC1CCCO1 (configuration not stated) | -32.5%

Row | SMILES | inhibition
43 | COc1ccc(Nc2cc3n(c(=O)n2)CCc2cc(OC)c(OC)cc2-3)cc1 | -35.6%
44 | O=C(COc1ccc(Cl)cc1Cl)Nc1ccccc1NS(=O)(=O)c1cccs1 | 25.1%
45 | Cc1cc(OCC(=O)NCCCn2ccnc2)c2c(C)c(C)c(=O)oc2c1 | -3.4%
46 | Cc1ccc(/C=C(/NC(=O)c2ccccc2)C(=O)NC(Cc2c[nH]c3ccccc23)C(=O)O)cc1 (configuration not stated) | 9.4%
47 | CCOC(=O)Cc1nnc2c(Nc3ccccc3F)nc3nonc3n12 | 55.4% (active)
48 | CN(C(=O)Cn1nnc2ccccc2c1=O)C1CCCCC1 | 6.8%
49 | O=C(NC1=C(Nc2ccc(Cl)cc2)C(=O)c2ccccc2C1=O)c1ccccc1 | 24.3%
50 | Cc1ccc(NS(=O)(=O)c2cccc(C(=O)NNC(=O)c3cccn3C)c2)c(C)c1 | -2.3%
51 | CCN1CCN(Cc2ccc(NC(=O)c3ccc(C)c(NC(=O)C(=O)c4c[nH]c5ccccc45)c3)cc2C(F)(F)F)CC1 | 57% (active)
52 | O=C(NCc1ccon1)C1CCC(=O)N(CCc2ccc(Cl)cc2)C1 (configuration not stated) | 6.3%
53 | O=S(=O)(Nc1cccc(-c2cn3cccnc3n2)c1)c1ccccc1 | 4.2%
54 | N#C/C(=C(/O)COC(=O)c1ccc(C#N)cc1)c1nc2ccccc2s1 | -9.9%
55 | Cc1cnn(-c2cc(N/N=C/c3ccc(F)cc3)ncn2)c1 | -26.9%
56 | O=C(NCc1ccccc1)N1CCOCC1 | -1.5%
57 | CCCCCCc1cc2cc(C(N)=O)c(=N)oc2cc1O | 1.5%
58 | N#C/C(=C\Nc1ccc(F)c(Cl)c1)S(=O)(=O)c1ccccn1 | 0.9%
59 | O=C(Nc1ccc(N2CCN(C(=O)c3ccccc3)CC2)cc1)c1ccc2c(c1)OCCO2 | 38.7%
60 | CCCOc1ccc(C(O)(CCC)CCN2CCCCC2)cc1 (configuration not stated) | 3.4%
61 | O=[N+]([O-])c1cc(Cc2ccccc2)cc(C=Nc2ccc(N3CCOCC3)cc2)c1O | 11.1%
62 | CCCC(=O)N(CCN1CCOCC1)c1nc2c(C)ccc(C)c2s1 | 10.7%
